Reference: the supplement of paper PMC10849652
The full data set covers some 8,800 targets. This sample favours those with a hit. About 0.5% of all pairs of compound and target were hits.

Key:
Test in all cases: log2 fold change, soluble protein after heating vs DMSO (PISA); higher = thermal stabilisation; K562 lysate, 10 uM; active = over 0.2 and 3.5 SD of the protein, either way, in both replicates (recomputed)
[1] = compound: C1=CC=C(C=C1)[C@H](COC2=CC3=C(C=C2)NC(=O)N3)NC(=O)C4=CC=CN(C4=O)CC5=CC(=C(C=C5)F)F
Outline: (§1)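 Values give the log-two fold change in thermal stability against solvent controls, from duplicates. Crude K562 extract at 1 mg/mL protein, made by dounce homogenisation in PBS pH 7.4 with 1 mM MgCl2, was treated with 10 μM compound for 30 min. After 3 min heating across 48°C-58°C, aliquots were pooled, adjusted to 0.5% NP-40 at 4°C and centrifuged at 21,000xg for 90 min. The supernatant was measured by TMTpro 16plex LC-MS/MS with channel sums equalised.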

[2] = compound: CC1=C(SC2=C1C(=N[C@H](C3=NN=C(N32)C)CC(=O)N)C4=CC=C(C=C4)Cl)C
Outline: as §1

[3] = compound: CC1=C2C(=CC=C1)N=C(N(C2=O)C3=CC=CC=C3C)CN4C=NC5=C(N=CN=C54)N
Outline: as §1

[4] = compound: Cc1sc2c(c1C)C(c1ccc(Cl)cc1)=N[C@@H](CC(=O)OC(C)(C)C)c1nnc(C)n1-2
Outline: as §1

[5] = compound: c1ccc([C@@H]2C[C@H]2NC2CCNCC2)cc1
Outline: as §1

Measured: log2 fold change

TYMS (UniProt P04818)
inactive: [1] -0.005 | [2] 0.02 | [3] -0.005 | [4] 0.012 | [5] 0.014

TMEM167B (UniProt Q9NRX6)
Chain of UniProt Q9NRX6 (Q9NRX6 whole entry, looked up): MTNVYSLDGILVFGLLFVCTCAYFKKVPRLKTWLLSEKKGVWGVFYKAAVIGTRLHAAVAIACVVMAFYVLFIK
inactive: [1] 0.021 | [2] -0.032 | [3] 0.036 | [5] -0.187

TRAF2 isoform 2 (UniProt Q12933)
inactive: [1] -0.006 | [2] 0.005 | [3] -0.005 | [4] -0.002 | [5] -0.015

TTLL12 (UniProt V9GY16)
inactive: [1] 0.022 | [2] 0.606 | [3] 0.066 | [5] -0.065

TP53RK (UniProt Q96S44)
inactive: [1] 0.013 | [2] 0.021 | [3] -0.003 | [4] 0.073 | [5] 0.09

TRIP13 (UniProt Q15645)
inactive: [1] 0.006 | [2] 0.015 | [3] 0.018 | [4] 0.01 | [5] 0.049

TMPO (UniProt P42166)
inactive: [1] -0.013 | [2] 0.015 | [3] 0.015 | [4] 0.011 | [5] 0.059

TIMELESS (UniProt Q9UNS1)
inactive: [1] -0.013 | [2] 0.011 | [3] 0.01 | [4] 0.012 | [5] 0.02

TBC1D8B (UniProt Q0IIM8)
Chain of UniProt Q0IIM8 (Q0IIM8 whole entry, looked up): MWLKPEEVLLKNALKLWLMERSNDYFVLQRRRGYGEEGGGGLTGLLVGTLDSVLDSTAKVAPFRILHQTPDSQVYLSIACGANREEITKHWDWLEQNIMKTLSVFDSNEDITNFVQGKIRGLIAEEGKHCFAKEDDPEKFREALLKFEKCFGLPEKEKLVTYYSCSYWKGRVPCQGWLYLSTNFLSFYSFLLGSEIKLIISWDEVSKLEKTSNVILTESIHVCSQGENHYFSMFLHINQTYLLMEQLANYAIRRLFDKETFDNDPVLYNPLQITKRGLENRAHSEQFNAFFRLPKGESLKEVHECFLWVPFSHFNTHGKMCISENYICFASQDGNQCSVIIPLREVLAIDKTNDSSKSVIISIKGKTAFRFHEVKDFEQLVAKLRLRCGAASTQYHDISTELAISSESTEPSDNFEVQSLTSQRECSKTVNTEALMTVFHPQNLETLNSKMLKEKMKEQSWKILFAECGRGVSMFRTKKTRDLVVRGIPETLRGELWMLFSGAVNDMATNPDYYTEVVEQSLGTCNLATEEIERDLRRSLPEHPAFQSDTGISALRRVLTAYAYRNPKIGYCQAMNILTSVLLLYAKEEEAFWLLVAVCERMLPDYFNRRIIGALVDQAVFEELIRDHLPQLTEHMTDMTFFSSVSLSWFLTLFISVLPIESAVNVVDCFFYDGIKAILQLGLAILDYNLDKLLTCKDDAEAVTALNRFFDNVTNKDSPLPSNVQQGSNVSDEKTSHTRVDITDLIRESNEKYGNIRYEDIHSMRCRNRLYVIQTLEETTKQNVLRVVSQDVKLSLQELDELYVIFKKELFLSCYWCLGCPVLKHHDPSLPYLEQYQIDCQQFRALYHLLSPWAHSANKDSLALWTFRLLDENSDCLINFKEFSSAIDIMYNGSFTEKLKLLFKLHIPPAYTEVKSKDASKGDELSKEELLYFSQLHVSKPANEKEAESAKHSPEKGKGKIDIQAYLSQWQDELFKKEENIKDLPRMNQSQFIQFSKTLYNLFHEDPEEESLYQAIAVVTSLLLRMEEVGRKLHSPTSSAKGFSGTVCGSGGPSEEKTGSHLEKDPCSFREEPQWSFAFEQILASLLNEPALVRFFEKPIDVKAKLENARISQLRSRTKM
inactive: [1] -0.086 | [2] -0.078 | [3] -0.038 | [4] -0.013 | [5] -0.101

TOPBP1 (UniProt Q92547)
inactive: [1] 0.012 | [2] 0.001 | [3] 0.026 | [4] -0.016 | [5] 0.099

TOR3A (UniProt Q9H497)
Chain of UniProt Q9H497 (Q9H497 whole entry, looked up): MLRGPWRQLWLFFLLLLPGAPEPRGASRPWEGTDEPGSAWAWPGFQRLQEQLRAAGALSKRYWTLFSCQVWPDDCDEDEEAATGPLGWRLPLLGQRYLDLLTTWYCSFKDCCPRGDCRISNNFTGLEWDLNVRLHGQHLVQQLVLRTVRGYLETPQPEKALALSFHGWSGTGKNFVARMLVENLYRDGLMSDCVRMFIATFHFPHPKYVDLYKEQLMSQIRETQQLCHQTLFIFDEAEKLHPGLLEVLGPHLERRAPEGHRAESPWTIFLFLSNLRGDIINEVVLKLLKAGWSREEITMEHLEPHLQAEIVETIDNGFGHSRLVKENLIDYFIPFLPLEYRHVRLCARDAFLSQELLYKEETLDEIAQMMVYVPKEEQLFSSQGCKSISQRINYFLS
inactive: [1] -0.009 | [2] -0.025 | [3] 0.013 | [4] 0.018 | [5] -0.008

TUBB3 (UniProt Q13509)
Chain of UniProt Q13509 (Q13509 whole entry, looked up): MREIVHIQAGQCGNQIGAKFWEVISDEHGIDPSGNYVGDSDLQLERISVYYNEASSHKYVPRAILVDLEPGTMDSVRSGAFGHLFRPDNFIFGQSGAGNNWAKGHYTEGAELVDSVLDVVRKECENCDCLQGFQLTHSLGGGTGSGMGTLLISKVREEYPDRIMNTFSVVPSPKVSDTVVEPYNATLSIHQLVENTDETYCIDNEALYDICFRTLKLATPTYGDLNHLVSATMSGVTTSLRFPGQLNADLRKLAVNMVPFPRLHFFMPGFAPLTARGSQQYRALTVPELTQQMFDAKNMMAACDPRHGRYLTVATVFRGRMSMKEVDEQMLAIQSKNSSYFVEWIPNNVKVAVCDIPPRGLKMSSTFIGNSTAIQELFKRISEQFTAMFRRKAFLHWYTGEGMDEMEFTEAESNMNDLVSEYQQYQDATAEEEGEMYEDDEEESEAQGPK
inactive: [1] 0.014 | [2] -0.005 | [3] 0.008 | [4] 0.008 | [5] 0.01

TPM1 (UniProt H7BYY1)
inactive: [1] -0.028 | [2] 0.017 | [3] 0.059 | [4] 0.031 | [5] 0.023

UCHL5 isoform 3 (UniProt Q9Y5K5)
Chain of UniProt Q9Y5K5 (Q9Y5K5 whole entry, looked up): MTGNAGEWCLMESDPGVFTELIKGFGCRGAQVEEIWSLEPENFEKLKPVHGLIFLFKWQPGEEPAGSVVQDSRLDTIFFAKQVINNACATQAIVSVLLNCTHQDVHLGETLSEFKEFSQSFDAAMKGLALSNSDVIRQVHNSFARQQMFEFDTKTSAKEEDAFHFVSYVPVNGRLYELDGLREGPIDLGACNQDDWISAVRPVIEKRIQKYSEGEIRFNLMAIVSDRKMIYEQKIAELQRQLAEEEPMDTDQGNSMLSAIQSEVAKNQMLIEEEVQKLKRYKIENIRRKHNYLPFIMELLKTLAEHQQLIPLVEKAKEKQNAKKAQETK
inactive: [1] -0.001 | [2] 0.033 | [3] 0.01 | [4] 0.015 | [5] 0.029

TRIM11 (UniProt Q96F44)
inactive: [1] 0.028 | [2] 0.035 | [3] 0.04 | [4] -0.011 | [5] -0.001

TPM4 (UniProt P67936)
inactive: [1] -0.003 | [2] 0.057 | [3] -0.021 | [4] -0.025 | [5] -0.04

TPM3 isoform 2 (UniProt P06753)
Chain of UniProt P06753 (P06753 whole entry, looked up): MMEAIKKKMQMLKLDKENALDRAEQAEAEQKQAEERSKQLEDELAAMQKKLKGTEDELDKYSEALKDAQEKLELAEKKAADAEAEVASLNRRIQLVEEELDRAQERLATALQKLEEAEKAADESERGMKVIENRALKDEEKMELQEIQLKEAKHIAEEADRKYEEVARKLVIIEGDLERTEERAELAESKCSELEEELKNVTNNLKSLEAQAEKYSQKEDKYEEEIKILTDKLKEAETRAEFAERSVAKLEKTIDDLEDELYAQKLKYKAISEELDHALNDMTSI
inactive: [1] -0.02 | [2] 0.01 | [3] -0.025 | [4] -0.009 | [5] 0.056

UBR4 (UniProt Q5T4S7)
inactive: [1] -0.012 | [2] -0.008 | [3] 0.012 | [4] 0.012 | [5] -0.003

TFAP4 (UniProt Q01664)
inactive: [1] 0.018 | [2] -0.069 | [3] 0.012 | [5] 0.081

UFM1 (UniProt P61960)
Chain of UniProt P61960 (P61960 whole entry, looked up): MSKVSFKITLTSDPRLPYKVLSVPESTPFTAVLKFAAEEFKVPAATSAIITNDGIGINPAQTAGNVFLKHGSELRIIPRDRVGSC
inactive: [1] 0.015 | [2] -0.085 | [3] -0.103 | [4] -0.019 | [5] 0.297

TNIK (UniProt C9J338)
inactive: [1] -0.028 | [2] 0.067 | [3] 0.135 | [4] -0.225 | [5] -0.375

TECR (UniProt Q9NZ01)
Chain of UniProt Q9NZ01 (Q9NZ01 whole entry, looked up): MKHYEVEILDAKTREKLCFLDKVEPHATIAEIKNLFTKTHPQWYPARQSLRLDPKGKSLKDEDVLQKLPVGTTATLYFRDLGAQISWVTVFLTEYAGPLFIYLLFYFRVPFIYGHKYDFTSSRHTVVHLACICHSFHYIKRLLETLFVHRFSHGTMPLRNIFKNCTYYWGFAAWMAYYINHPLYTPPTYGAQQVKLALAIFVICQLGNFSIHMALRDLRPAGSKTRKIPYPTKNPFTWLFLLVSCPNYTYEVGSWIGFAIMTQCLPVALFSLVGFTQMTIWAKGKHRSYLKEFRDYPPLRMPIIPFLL
inactive: [1] -0.131 | [2] 0.083 | [3] 0.015 | [4] 0.017 | [5] 0.046

TOX4 (UniProt O94842)
Chain of UniProt O94842 (O94842 whole entry, looked up): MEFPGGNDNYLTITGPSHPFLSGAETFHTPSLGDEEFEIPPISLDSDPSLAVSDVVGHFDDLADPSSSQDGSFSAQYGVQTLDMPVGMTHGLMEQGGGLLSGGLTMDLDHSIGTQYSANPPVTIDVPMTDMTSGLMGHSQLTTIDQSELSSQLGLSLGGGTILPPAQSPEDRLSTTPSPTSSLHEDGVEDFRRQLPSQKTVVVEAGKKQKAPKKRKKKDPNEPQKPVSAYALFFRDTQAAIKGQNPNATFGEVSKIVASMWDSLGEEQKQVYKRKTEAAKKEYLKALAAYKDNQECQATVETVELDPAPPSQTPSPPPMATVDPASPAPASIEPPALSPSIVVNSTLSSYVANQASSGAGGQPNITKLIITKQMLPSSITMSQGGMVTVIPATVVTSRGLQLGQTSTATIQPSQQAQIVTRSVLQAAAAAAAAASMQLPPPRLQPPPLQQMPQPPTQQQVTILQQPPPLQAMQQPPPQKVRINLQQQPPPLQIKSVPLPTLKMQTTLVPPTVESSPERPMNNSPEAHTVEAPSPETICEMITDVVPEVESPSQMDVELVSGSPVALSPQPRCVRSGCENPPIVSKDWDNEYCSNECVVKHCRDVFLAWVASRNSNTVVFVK
inactive: [1] -0.011 | [2] 0.001 | [3] -0.021 | [4] -0.019 | [5] -0.146

TTF2 (UniProt Q9UNY4)
inactive: [1] -0.092 | [2] 0.029 | [3] 0.003 | [4] 0.127 | [5] 0.003

TFCP2 (UniProt Q12800)
inactive: [1] 0.044 | [2] -0.013 | [3] 0.004 | [4] -0.013 | [5] -0.103

TUBA4A (UniProt P68366)
inactive: [1] -0.068 | [2] 0.013 | [3] 0.03 | [4] -0.024 | [5] 0.019

UBXN10 (UniProt Q96LJ8)
Chain of UniProt Q96LJ8 (Q96LJ8 whole entry, looked up): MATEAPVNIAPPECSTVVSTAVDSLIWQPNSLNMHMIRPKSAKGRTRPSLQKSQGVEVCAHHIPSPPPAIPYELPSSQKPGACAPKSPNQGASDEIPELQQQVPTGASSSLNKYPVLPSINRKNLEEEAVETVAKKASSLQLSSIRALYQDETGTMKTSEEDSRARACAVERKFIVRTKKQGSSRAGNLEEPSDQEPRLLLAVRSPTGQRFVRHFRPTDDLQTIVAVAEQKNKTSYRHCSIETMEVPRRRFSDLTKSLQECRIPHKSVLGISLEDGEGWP
inactive: [1] -0.032 | [2] 0.048 | [3] 0.056 | [4] 0.095 | [5] 0.022

TOE1 (UniProt Q96GM8)
inactive: [1] 0.063 | [2] -0.01 | [3] 0.03 | [4] 0.032 | [5] 0.01

TTL (UniProt Q8NG68)
inactive: [1] 0.004 | [2] -0.029 | [3] 0.145 | [4] 0.014 | [5] 0.104

TTC38 (UniProt Q5R3I4)
inactive: [1] -0.001 | [2] 0 | [3] 0.05 | [4] 0.003 | [5] 0.126

UBL4A (UniProt P11441)
inactive: [1] -0.029 | [2] -0.003 | [3] -0.017 | [4] 0.142 | [5] 0.073

TBC1D2B (UniProt Q9UPU7)
inactive: [1] -0.024 | [2] 0.139 | [3] -0.048 | [4] -0.065 | [5] -0.008

UCHL5 (UniProt Q5LJA9)
inactive: [1] 0.002 | [2] -0.059 | [3] -0.022 | [4] -0.251 | [5] 0.133

TUBB4A (UniProt M0QYM7)
inactive: [1] -0.207 | [2] -0.162 | [3] 0.016 | [5] -0.074

TIAL1 isoform 2 (UniProt Q01085)
Chain of UniProt Q01085 (Q01085 whole entry, looked up): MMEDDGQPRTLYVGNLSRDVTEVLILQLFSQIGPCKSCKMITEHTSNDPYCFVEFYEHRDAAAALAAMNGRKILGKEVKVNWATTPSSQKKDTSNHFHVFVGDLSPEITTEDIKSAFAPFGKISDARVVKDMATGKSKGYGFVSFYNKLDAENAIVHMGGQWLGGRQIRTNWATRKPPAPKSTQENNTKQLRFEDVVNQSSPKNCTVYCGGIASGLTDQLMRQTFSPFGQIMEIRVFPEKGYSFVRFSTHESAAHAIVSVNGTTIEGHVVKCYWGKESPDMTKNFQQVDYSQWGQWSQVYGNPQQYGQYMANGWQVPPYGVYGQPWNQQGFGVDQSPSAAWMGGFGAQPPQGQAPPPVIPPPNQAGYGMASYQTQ
inactive: [1] 0.068 | [2] 0.017 | [3] -0.02 | [4] 0.031 | [5] -0.021

TCAF2 (UniProt A6NFQ2)
inactive: [1] 0.159 | [2] 0.091 | [3] 0.027 | [4] 0.007 | [5] 0.042

TRIM23 (UniProt P36406)
Chain of UniProt P36406 (P36406 whole entry, looked up): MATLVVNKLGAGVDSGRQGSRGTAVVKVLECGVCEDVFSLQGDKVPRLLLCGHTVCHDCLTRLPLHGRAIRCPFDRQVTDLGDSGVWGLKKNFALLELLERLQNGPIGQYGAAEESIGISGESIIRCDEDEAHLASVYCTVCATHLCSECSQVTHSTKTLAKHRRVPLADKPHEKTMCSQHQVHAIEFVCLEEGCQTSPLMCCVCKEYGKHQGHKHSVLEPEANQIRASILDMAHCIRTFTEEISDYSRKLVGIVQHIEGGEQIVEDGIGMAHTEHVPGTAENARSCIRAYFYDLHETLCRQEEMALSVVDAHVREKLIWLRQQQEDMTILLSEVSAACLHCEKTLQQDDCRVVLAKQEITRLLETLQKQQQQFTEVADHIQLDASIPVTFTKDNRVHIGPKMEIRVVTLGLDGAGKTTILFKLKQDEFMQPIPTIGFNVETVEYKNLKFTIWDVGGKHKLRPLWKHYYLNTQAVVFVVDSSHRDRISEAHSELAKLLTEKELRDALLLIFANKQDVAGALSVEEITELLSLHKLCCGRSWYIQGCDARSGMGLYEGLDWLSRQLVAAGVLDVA
inactive: [1] 0.036 | [2] -0.05 | [3] 0.052 | [4] 0.034 | [5] -0.275
